Columns and labels:
Experiment in all cases: growth inhibition (% activity, log2 RLU normalised to DMSO / staurosporine); higher = more growth inhibition
Settings in all cases: 33 µM
DIPGX29 = system: DIPGX29 (H3.3 K27M diffuse intrinsic pontine glioma line)
Summary of the method: (§1)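 The growth-inhibition value is the median over replicates. pHGG cell lines and H9-derived neural stem cells on Geltrex-coated 384-well plates received approved drugs by pin tool at a single final concentration of about 33 μM, in triplicate, for 7 days at 37 °C, 5% CO2. CellTiter-Glo luminescence was log2-transformed and normalised per plate to % activity between solvent and positive control wells.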

DIPGX37 = system: DIPGX37 (H3.3 K27M diffuse intrinsic pontine glioma line)
Summary of the method: as §1

DIPGX7 = system: DIPGX7 (H3.3 K27M diffuse intrinsic pontine glioma line)
Summary of the method: as §1

DIPGX9 = system: DIPGX9 (diffuse intrinsic pontine glioma line)
Summary of the method: as §1

HGGX39 = system: HGGX39 (paediatric high-grade glioma line)
Summary of the method: as §1

HGGX6 = system: HGGX6 (H3.3 G34R paediatric high-grade glioma line)
Summary of the method: as §1

HNSC = system: HNSC
Summary of the method: as §1

SUDIPGIV = system: SUDIPGIV (diffuse intrinsic pontine glioma line)
Summary of the method: as §1

SUDIPGVI = system: SUDIPGVI (diffuse intrinsic pontine glioma line)
Summary of the method: as §1

SUDIPGXIII = system: SUDIPGXIII (diffuse intrinsic pontine glioma line)
Summary of the method: as §1

Compound | growth inhibition (DIPGX29) | growth inhibition (DIPGX37) | growth inhibition (DIPGX7) | growth inhibition (DIPGX9) | growth inhibition (HGGX39) | growth inhibition (HGGX6) | growth inhibition (HNSC) | growth inhibition (SUDIPGIV) | growth inhibition (SUDIPGVI) | growth inhibition (SUDIPGXIII)
CC(=O)OCC(=O)[C@@]1(O)CC[C@H]2[C@@H]3CCC4=CC(=O)C=C[C@]4(C)[C@@]3(Cl)[C@@H](Cl)C[C@@]21C | 0.772% | 1.33% | 1.5% | 3.59% | 0.199% | -1.27% | 8.39% | -2.64% | -2.25% | 1.64%
C[C@H]1C[C@@H]2[C@H]([C@@H](O)C[C@@]3(C)[C@H]2CC[C@]3(O)C(=O)CO)[C@@]2(C)C=CC(=O)C=C12 | -0.195% | 0.838% | -1.93% | 2.66% | -0.0158% | -2.28% | -1.14% | 5.2% | -0.182% | 1.59%
Clc1ccc(COC(Cn2ccnc2)c2ccc(Cl)cc2Cl)cc1 (stereo not given) | 1.53% | 4.62% | 0.954% | 4% | 9.31% | 8.25% | 7.53% | 11.7% | 1.21% | 7.66%
CCOc1nc2cccc(C(=O)OC(C)OC(=O)OC3CCCCC3)c2n1Cc1ccc(-c2ccccc2-c2nn[nH]n2)cc1 (stereo not given) | -1.79% | -1.28% | -1.84% | -0.119% | -0.661% | 0.0529% | -2.55% | -3.13% | -3.95% | -0.781%
COc1ccc(CN2CCN(C(c3ccc(F)cc3)c3ccc(F)cc3)CC2)c(OC)c1OC | 3.37% | 4.29% | 2.14% | 3.16% | 7.88% | 4.43% | 7.5% | 2.85% | 3.72% | -11.1%
Nc1ncn(C2OC(CO)C(O)C2O)c(=O)n1 (stereo not given) | 3.4% | -0.711% | 5.91% | 7.54% | 4.31% | 1.61% | 55.5% | 16.7% | 0.0997% | -1.9%
OC1(c2ccc(Cl)c(C(F)(F)F)c2)CCN(CCCC(c2ccc(F)cc2)c2ccc(F)cc2)CC1 | 22.5% | -5.49% | 5.28% | -1.11% | 4.1% | 4.08% | 71.6% | 4.36% | -7.48% | 51.7%
Cc1noc(NS(=O)(=O)c2ccc(N)cc2)c1C | -0.149% | -0.401% | -0.198% | -0.0916% | 2.16% | -1.61% | 29.4% | -0.587% | -0.478% | -3.55%
Cn1ccnc1S | -2.03% | -0.808% | -1.31% | -0.195% | -0.799% | -0.968% | -4.2% | -2.69% | -1.6% | -8.17%
NNC(=O)c1ccncc1.Nc1ccc(C(=O)O)c(O)c1 | 0.532% | 2.72% | 1.7% | 2.6% | 2.23% | 1.63% | -0.818% | 0.972% | 3.47% | -1.36%
NS(=O)(=O)c1cc2c(cc1C(F)(F)F)NC(Cc1ccccc1)NS2(=O)=O (stereo not given) | -1.42% | 2.24% | -1.56% | -0.0939% | -0.621% | 1.26% | -0.523% | -1.96% | 0.355% | 0.995%
C=C[C@H]1CN2CC[C@H]1C[C@H]2[C@H](O)c1ccnc2ccc(OC)cc12 | 2.06% | 3.05% | 2.14% | 2.35% | 3.17% | 1.13% | 2.99% | 2.17% | 4.23% | -0.182%
Nc1ccc(C(=O)NCC(=O)O)cc1 | -0.487% | -0.247% | -0.0371% | 0.0884% | 1.62% | 2.81% | -1.34% | 1.42% | 1.49% | 0.0926%
CCOC(=O)c1ncn2c1CN(C)C(=O)c1cc(F)ccc1-2 | 1.51% | 1.71% | 0.351% | 4.52% | 2.75% | 0.552% | 0.0947% | -1.75% | 2.57% | 2.26%
CN(C)c1cc(NC(=O)CNC(C)(C)C)c(O)c2c1CC1CC3C(N(C)C)C(=O)C(C(N)=O)=C(O)C3(O)C(=O)C1=C2O (stereo not given) | -2.13% | -0.102% | -0.656% | -1.41% | -1.33% | -2.33% | -2.93% | -2.9% | -1.89% | 0.694%
CNCCc1ccccn1 | 0.924% | 1.45% | 1.21% | 1.11% | 2.84% | 1.49% | 1.31% | 1.96% | 4.33% | -0.14%
O=C(NCCO[N+](=O)[O-])c1cccnc1 | -0.0278% | 2.96% | 1.16% | 1.21% | 0.669% | -4.02% | 46.8% | 0.797% | 1.67% | -0.184%
CC1(C)O[C@@H]2C[C@H]3[C@@H]4CCC5=CC(=O)C=C[C@]5(C)[C@H]4[C@@H](O)C[C@]3(C)[C@]2(C(=O)CO)O1 | 0.656% | 2.84% | -0.564% | 3% | 2.23% | 1.78% | -4.33% | 0.0175% | -0.194% | 2.31%
O=c1[nH]c(=O)n([C@H]2C[C@H](O)[C@@H](CO)O2)cc1I | 0.0722% | -1.6% | -3.14% | -0.0918% | -2.1% | -0.2% | 17.9% | -1.37% | -0.112% | 0.635%
CCNC(=O)CCC/C=C\C[C@@H]1[C@@H](/C=C/[C@@H](O)CCc2ccccc2)[C@H](O)C[C@@H]1O | 0.795% | 0.309% | 1.77% | 0.624% | 3.66% | 1.1% | 1.72% | 0.456% | 0.646% | -0.283%
Clc1ccc(C(Cn2ccnc2)OCc2c(Cl)cccc2Cl)c(Cl)c1 (stereo not given) | 2.72% | 3.03% | 3.97% | 3.76% | 8.33% | 5.87% | 4.09% | 11.2% | 2.55% | 10.5%
CCCC(=O)OCOC(=O)C1=C(C)NC(C)=C(C(=O)OC)C1c1cccc(Cl)c1Cl (stereo not given) | 2.13% | 4.21% | 2.32% | 2.4% | 4.32% | -0.314% | 31.7% | 2.85% | 3.35% | -0.196%

— the supplement of paper PMC8253809
